Outcome and fluorescence, % of fluorescein control data for 20 compounds are collected here from PubChem BioAssay (Tox21).

The structures appear in SMILES notation. Unmarked numbers belong to inactive results. The source made the active and inactive calls. Calls follow the shape of the dose curve; as a rule, active = well fitted curve in the direction sought with a large enough effect in the repeat runs; inconclusive = weak or mixed curves; inactive = flat fitted curve, though single readings scatter.
% is scaled to controls: 0 for no effect and ±100 for the full control effect.

A short description of this experiment: qHTS assay to test for compound auto fluorescence at 535 nm (green) in HepG2 cell free culture (AID 720686). As to conditions: Cell-free medium, green autofluorescence 485/535 nm; series mostly up to 91.3 µM.
Regarding `O=c1[nH]c(=O)c2ccccc2o1`, the result was inactive. On the same count and under the same terms, the value for `Cc1cc(O)c2c(c1)C(=O)c1cccc(O)c1C2=O` was “inactive”.

In the case of `FC(F)(F)/C(=N\OCC1OCCO1)c1ccc(Cl)cc1`, the result was inactive.

Turning to `CC(C)=CC(C)(C)C`, the result was inactive.

For the compound `C=CCOCC(CO)(COCC=C)COCC=C`, the call was inactive. The same measure, in the same setting: to `C[C@H](CCC(=O)NCC(=O)O)[C@H]1CC[C@H]2[C@@H]3[C@H](O)C[C@@H]4C[C@H](O)CC[C@]4(C)[C@H]3C[C@H](O)[C@]12C` belongs “inactive”; to `O=S(=O)(O)CCO`, “inactive”; to `C[N+](C)(C)CC(O)CCl` (stereo not given), “inactive”. Same read-out and setting: the value for `CN(C)CCOCCN(C)CCO` was “inactive”. Still for that read-out and setting: the value for `CN(C)CCCNCCC#N` was “inactive”; that for `C=CC(C)(O)CC/C=C(\C)CC` (stereo not given) was “inactive”. On to `O=C(Nc1cccc(C2=NCCN2)c1)Nc1cccc(C2=NCCN2)c1`, for which the result was inactive. The same measure, in the same setting: the value for `CC(C)(c1ccc(Oc2ccc3c(c2)C(=O)OC3=O)cc1)c1ccc(Oc2ccc3c(c2)C(=O)OC3=O)cc1` was “inactive”; that for `CO/N=C(/C(=O)N[C@@H]1C(=O)N2C(C(=O)O)=C(Cn3nnc(C)n3)CS[C@H]12)c1csc(N)n1` was “inactive”.

Regarding `CC(=O)OCCCc1ccccc1`, the outcome was inactive. On to `COc1cc2c3cc1Oc1cc(ccc1O)C[C@@H]1c4c(cc(OC)c(O)c4Oc4ccc(cc4)C[C@@H]3N(C)CC2)CC[N+]1(C)C`, for which the outcome was inactive.

For `SCCSCCS`, the compound was called inactive. The same measure, in the same setting: to `CC1=NN(c2ccc(S(=O)(=O)O)cc2)C(=O)C1N=Nc1ccccc1` (stereo not given) belongs “inactive”. On the same count and under the same terms, to `CCNC(=O)NCCCOc1cccc(CN2CCCCC2)c1` belongs “inactive”. As for `C1CCN2C[C@@H]3C[C@@H](CN4CCCC[C@@H]34)[C@H]2C1`, the fluorescence, % of fluorescein control is 0.104% [at 18.6 µM].
